According to PubChem BioAssay AID624415 (National Center for Advancing Translational Sciences (NCATS), 2012):
Hit rate of the full screen: of about 390,000 compounds, about 60 (0.02%) were called active. The sample holds actives, similar compounds and a random draw of the others, so the mix is not that of the screen. A number with no mark means an inactive call. Rule as the data show it: active = activity change below about -50%; inconclusive = between about -30% and that limit; inactive = weaker than that.

target: Mucolipin-1 (Homo sapiens) (UniProt Q9GZU1); test: qHTS for Inhibitors of the Human Mucolipin Transient Receptor Potential 1 (TRPML1); conditions: TRPML1-inducible cells, Ca2+ dye fluorescence, FDSS; stronger effect = lower value; inhibition of EC80 agonist-evoked calcium signal;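 also: stimulus is agonist 54-4 at its EC80 concentration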
Description: Mutations of human Mucolipin transient receptor potential 1 (TRPML1) cause type IV mucolipidosis (ML4), a devastating neurodegenerative disease in young children. […] Currently, there is no treatment for ML4. […] Under physiological conditions, TRPMLs regulate membrane trafficking by transducing information about PI(3,5)P2 levels into changes in juxtaorganellar Ca2+, thereby triggering membrane fusion/fission events in the late endocytic pathways (endolysosomal trafficking). In addition, TRPML1 mediates release of Fe2+ from late endosomes and lysosomes, which is essential for cellular iron metabolism. Thus, impaired ion (Ca2+ and Fe2+) homeostasis underlies lysosomal dysfunction and ML4 phenotypes. In ML4 cells, the problem is twofold. First, defective Ca2+-dependent membrane trafficking due to TRPML1-deficiency causes accumulation of lipids and other bio-materials in the lysosome. The second strike comes from the lysosomal iron overload (due to impairment of TRPML1's Fe2+ conductivity), which converts the accumulated materials into the nondegradable (resistant to lysosomal degradation) lipofuscin (also called aging pigment) in the lysosome. Lipofuscin accumulation dramatically compromises the functions of lysosomes.
Niemann-Pick type C (NPC) disease is another lysosome storage disease (LSD) with severe neurodegeneration during the childhood. Currently, there is no cure for NPC. […] Thus, TRPML1 is likely to be an essential regulator of lysosome ion homeostasis. We specifically hypothesize that stimulating TRPML1's Fe2+/Ca2+ channel activity in the lysosome using synthetic agonists can alleviate neurodegeneration associated with ML4 or NPC.
To this end, a high throughput screen was developed in a miniaturized format to screen against the Molecular Libraries Small Molecule Repository (MLSMR) to find small molecules that act either as inhibitors or agonist against the TRPML1 channel.
NIH Chemical Genomics Center [NCGC]
NIH Molecular Libraries Probe Centers Network [MLPCN]
Assay Submitter (PI): Haoxing Xu, University of Michigan Ann Arbor
TRPML1-DL cells are dissociated from flasks, counted and, brought up to a density of 500,000 cells per mL of media containing a 1X Tet inducer. Using a Multidrop Combi, 3 uL of this cell solution is dispensed to each well of a 1536 TC treated, black, clear bottom hi base plate for a final cell density of 1,500 cells per well. The assay plates are incubated overnight (approximately 16 hours) at 37 degrees C and 5% CO2. Using a Multidrop Combi, 2 uL of ABD Ca8 no wash dye plus quencher is added to each well. The assay plates incubate at room temperature in the dark for 45-90 minutes. The assay plate is read on the FDSS using the following protocol: 10 second baseline read, 23 nL of compounds and controls are added using 1536 pintool, agonist read for 110 seconds, 1 uL EC80 addition (4 uM final 54-4 diluted in media), antagonist read for 110 seconds.
% is scaled to controls: 0 for no effect and ±100 for the full control effect.

Sequence of Mucolipin-1 (Homo sapiens) (Q9GZU1 whole entry, looked up, the tested form may be a part): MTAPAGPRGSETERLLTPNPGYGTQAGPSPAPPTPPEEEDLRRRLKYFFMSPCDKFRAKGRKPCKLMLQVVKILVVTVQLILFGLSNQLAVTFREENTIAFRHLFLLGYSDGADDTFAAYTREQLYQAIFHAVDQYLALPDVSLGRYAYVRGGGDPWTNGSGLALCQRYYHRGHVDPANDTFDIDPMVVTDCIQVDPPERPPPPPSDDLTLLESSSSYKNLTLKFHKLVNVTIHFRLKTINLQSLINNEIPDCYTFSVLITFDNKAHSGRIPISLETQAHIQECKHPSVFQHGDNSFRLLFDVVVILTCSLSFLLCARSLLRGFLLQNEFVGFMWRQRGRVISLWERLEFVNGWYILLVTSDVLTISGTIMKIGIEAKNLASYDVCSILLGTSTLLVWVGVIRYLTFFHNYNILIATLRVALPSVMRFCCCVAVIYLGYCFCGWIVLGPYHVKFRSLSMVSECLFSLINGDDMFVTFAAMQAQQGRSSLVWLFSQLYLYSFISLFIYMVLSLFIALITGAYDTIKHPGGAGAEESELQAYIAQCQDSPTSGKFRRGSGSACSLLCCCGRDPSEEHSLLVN

Structure (SMILES) | activity change, negative = inhibition
O=C(CCc1nc(CN2CCN(S(=O)(=O)c3ccc(Cl)cc3)CC2)no1)N1CCCCC1 | 8.21%
Cc1ccc(Cn2cnc3c(cnn3C(C)(C)C)c2=O)c(F)c1 | 38.8%
CCc1ccc(-n2nc(C)c3c(C)cc(=O)n(CC(=O)Nc4ccc(F)cc4C)c32)cc1 | 1.68%
Cc1ccc(-c2nn3c(=O)cc(CN4CCN(C(=O)Nc5cccc(C(F)(F)F)c5)CC4)nc3s2)cc1 | -11.5%
Cc1ccc(Cl)cc1N(C)C(=O)Cn1nc(Cc2cccnc2)c2ccccc2c1=O | -7.38%
CCCSc1ncc(Cl)c(C(=O)Nc2sc3c(c2C(=O)NCCOC)CCCC3)n1 | 20.3%
CC(=O)N1CCCc2cc(S(=O)(=O)N3CCC(C(=O)NCc4ccc(C)cc4)CC3)ccc21 | 23%
Cc1ccc(Cl)cc1NC(=O)CSc1nccn1C | 0.294%
Cn1nnnc1SCCCNCc1ccc(Cl)cc1 | 25.2%
COc1ccccc1-n1c(-c2ccc(C)cc2)cn2c3c(=O)n(C)c(=O)n(C)c3nc12 | -8.58%
CCOC(=O)c1ccc(-c2ccc(/C=C(\C#N)C(=O)Nc3ccc(OCC)cc3)o2)cc1 | 10.3%
COc1ccc(C(CCN2CCOCC2)c2c(OC)cc(OC)c3c2OC(=O)CC3c2ccc(OC)cc2)cc1 (stereo not given) | -3.63%
Cc1ccc2cccc(NC(=O)C(C)Oc3ccc(C)c(C)c3)c2n1 (stereo not given) | -1.63%
COc1ccc(CCC(=O)NCc2ccc3c(c2)CCN3C(=O)c2ccc(F)cc2)cc1 | -24.8%
COC(=O)c1cccc(NS(C)(=O)=O)c1 | -60.5% (active)
COc1ccc(Br)cc1C1CC(=O)Nc2c1c(C)nn2-c1nc(C)cc(C)n1 (stereo not given) | -2.53%
COc1cccc(-c2nnc(SCC(=O)N3CCC(C)CC3)o2)c1 | 0.454%
Cc1ccc(Nc2nc(N)nc(CN3CCN(Cc4ccccc4)CC3)n2)cc1Cl | -62.2% (active)
COc1ccc(NC(=O)CSc2nnc(-c3nnn(-c4ccc(F)cc4)c3C)o2)cc1 | 30.2%
COc1ccc(CNC(=O)c2cc3c(=O)[nH]c4ccccc4c3s2)cc1 | -6.35%
CCOc1ccc(C(=O)c2cn(Cc3ccc(F)cc3)c3ccc(F)cc3c2=O)cc1 | 34.7%
Cc1cc(OCC(=O)NCC2(N(C)C)CCCCC2)cc(C)c1Cl | -7.81%
COc1ccc(NC(=O)C2CCCN(S(=O)(=O)c3c(C)[nH]c(=O)[nH]c3=O)C2)c(OC)c1 (stereo not given) | -13.7%
Cc1cc(O)c(C(c2ccccc2)N2CCN(c3ccccc3F)CC2)c(=O)n1Cc1ccco1 (stereo not given) | 19%
COc1c(Cl)cc(C(=O)N(Cc2ccccc2F)C2CCS(=O)(=O)C2)cc1Cl (stereo not given) | -13.9%
Cc1ccccc1CNC(=O)CSc1nnc(C)c2c(C)n(-c3ccccc3)nc12 | 2.86%
CCOc1ccccc1CNC(=O)c1cnc2c(-c3ccc(OCC)c(OCC)c3)c(C)nn2c1C | -5.19%
Cc1cccc(Cn2c(=O)n(CCC(=O)NCCc3ccc(Cl)cc3)c(=O)c3sccc32)c1 | -20.1%

Structure (SMILES) | activity change, negative = inhibition
Cc1ccc(C)c(N2C(=O)N(Cc3c(F)cccc3Cl)c3ccccc3S2(=O)=O)c1 | -2.54%
CCN(CCCNC(=O)c1cc2c(=O)n(CC)c3ccccc3c2s1)Cc1ccccc1 | 14.6%
COc1cccc(NC(=O)c2csnn2)c1 | -5.21%
COc1ccc(Cl)cc1NC(=O)Cn1c(=O)c2ccccc2n2nncc12 | 11.3%
COc1ccc2c(c1)Cc1sc(NC(=O)c3ccccc3Br)nc1-2 | -10.7%
COc1cccc(CNC(=O)c2cc(=O)[nH]c3ccc(S(=O)(=O)N4CCCCC4)cc23)c1 | -1.14%
Cc1cc(C)cc(NC(=O)Cc2csc(C)n2)c1 | 2.64%
CCOC(=O)c1cccc(NS(=O)(=O)c2cc(-c3cnc(C)o3)ccc2OC)c1 | 21%
Cc1ccc(NC(=O)Cc2ccc(NC(=O)N3CCCCc4ccccc43)cc2)cc1 | 8.17%
C=C1CCN(Cc2ccc(OC)cc2)S(=O)(=O)c2ccccc21 | 57%
Cc1cc(F)ccc1NC1(c2ccccc2)C(=O)c2ccccc2C1=O | 2.11%
Cc1c(NC(=O)C(C)(C)C)cccc1-c1nc2ccccc2s1 | -0.118%
COc1ccc2ncc3c(-c4ccc(C)c(C)c4)nn(CC(=O)NC4CCCC4)c3c2c1 | 6.38%
CCc1ccc2ncc3c(-c4ccc(C)cc4)nn(CC(=O)NCc4ccccc4)c3c2c1 | 1.33%
Cc1cccc(C(=O)N2c3nc(-c4ccco4)nn3C3(CCCCC3)[C@@H]3CCCC[C@@H]32)c1 | -0.973%
Cc1ccc(OCCSc2nc(C)c(Cc3ccccc3)c(=O)[nH]2)cc1 | -16.6%
C=C1CCN(C(CC(C)C)C(=O)N2CCOCC2)S(=O)(=O)c2ccccc21 (stereo not given) | -14.1%
Cc1ccc(-n2c(SCC(=O)c3ccccc3)nc3c([nH]c4ccccc43)c2=O)cc1 | 13.9%
COc1ccc(C2/C=C\CN(C(=O)c3ccc(C)cc3)C(Cc3ccccc3)C(=O)N2Cc2ccc(F)cc2)cc1 (stereo not given) | -1.58%
Cc1ccc(SCC(=O)Nc2ccc3oc(-c4ccccc4C)nc3c2)cc1 | 7.73%
CCc1ccc(S(=O)(=O)Nc2cc3c(C(=O)OCc4ccccc4)c(C)oc3c3ccccc23)cc1 | 28.4%
COc1ccc(N2CCN(C(=O)C3CCCN(C(=O)c4cc5sccc5n4C)C3)CC2)cc1 (stereo not given) | -10.9%
Cc1ccc(N2CC(c3nnc(Cc4ccccc4Cl)o3)CC2=O)cc1 (stereo not given) | -9.51%
CC(=O)Nc1ccc(NC(=O)C2CCCN(S(=O)(=O)c3ccc4c(c3)CCCC(=O)N4)C2)cc1 (stereo not given) | -7.84%
COc1ccc(-c2c3c(=O)n(C)c(=O)n(C)c3c3c(C)nc4ccccc4n23)cc1 | -0.184%
CCN(CC)c1nn2c(=O)c(C(=O)NCCc3ccccc3)cnc2s1 | 26.2%
Cn1c(=O)c2c(nc(SCC(=O)Nc3ccc(F)cc3)n2Cc2ccc(Cl)cc2)n(C)c1=O | 3.84%
